Data as given in PubChem BioAssay AID1508649 (National Center for Advancing Translational Sciences (NCATS), 2021).
The campaign covered roughly 43,000 compounds. About 830 (1.9%) were called active. Where a call stands in place of a potency, no number is given. Roughly 30% stayed inconclusive and do not appear here. The calls were made as follows: active = clear falling dose curves in both reporters; inconclusive = both reporters move, but less clearly or upward; inactive = either reporter flat; the % is the NLuc reporter signal. Only a selection was taken, and actives are over-represented in it overall.

test: Cell-based coincidence reporter assay to measure PMP22 gene transcription in S16 Pmp22-F2sN cells - Primary screen; conditions: S16 Pmp22-F2sN Schwann cells (luciferase reporters placed in the Pmp22 gene), FLuc/NLuc coincidence luminescence, 24 h; series mostly up to 57.5 µM
Description: Assay Provider: Jim Inglese Ph.D. National Center for Advancing Translational Science, National Institutes of Health, Rockville, MD CMT is a heterogeneous group of neurological disorders that affect approximately 1 in 2,500 people. In particular, the most common form of CMT, CMT1A is genetically linked to the duplication of the PMP22 gene which leads to Schwann cell overexpression, thus manifesting itself as a typical case of dose-sensitive diseases. To identify small molecule compounds that can mediate the expression of PMP22 we developed a phenotypic assay screening strategy by utilizing genome editing techniques to construct Schwann cell lines containing novel reporter technology to monitor the transcriptional or translational regulation of PMP22. For high sensitivity we use a bioluminescent reporter system embedded in the 3' UTR of the PMP22 gene (S16(c9) Pmp22-F2sN) to identify compounds that inhibit gene expression. […] We can further discriminate the effect of all transcriptionally active molecules on PMP22 translation or stability with an assay that incorporates a short NLuc peptide (HiBiT) at the C-terminus of expressed PMP22 (S16(f8) PMP22-HiBiT) allowing alpha complementation and luminescence detection of membrane-associated PMP22 protein. These assays were screened against the NCATS Sytravon Library Collection. Miniaturization of these assays to 1536-well plate format for quantitative high throughput screening (qHTS) yielded rich data sets immediately from the qHTS assay (S16(c9) Pmp22-F2sN), when compared with data from a cell viability assay (Cell TiterGlo) to identify compounds that decreased the output signals through cellular toxicity to streamline the selection process of actives for subsequent characterization using the HiBiT assay (S16(f8) PMP22-HiBiT).
Cell-based coincidence reporter assay to measure PMP22 gene transcription in S16 Pmp22-F2sN cells PROTOCOL TABLE (format as described by Inglese J, Shamu CE and Guy RK. 2007) SEQUENCE No. (e.g., 1, 2, 3, etc.); […] (e.g., Cells, Incubation, Reagent, etc.); VALUE and DESCRIPTION. 1. Cells. Add 500-1,000 cells in 4 uL in growth media (DMEM High Glucose, No Phenol Red media + 10% heat-inactivated FBS + 1% Pen/Strep supplemented media) per well into Greiner 1536-well white/solid bottom high base, TC-treated plates. 2. Compounds. Library compounds and controls added at 23nL per well, transferred by Pin Tool. 3. Incubation. Incubate plates at 37C, 5% CO2, 95% RH for 24 h. 4. Reagent. Add 3.5uL Nano-Glo Dual-Luciferase Reporter Assay System reagent 1: Lysis and FLuc reagent per well of Greiner 1536-well plates. 5. Incubation. Incubate plates at room temperature for 10 min., protect from light. 6. Detector. FLuc luminescence measured using CCD-based camera (Viewlux). 7. Reagent. Add 3.5uL Nano-Glo Dual-Luciferase Reporter Assay System reagent 2: Stop&Glo reagent per well of Greiner 1536-well plates. 8. Incubation. Incubate plates at room temperature for 10 min., protect from light. 9. Detector. NLuc luminescence measured using CCD-based camera (Viewlux). NOTES (numbers refer to Sequence numbers above; values are from representative experiments) 6. Luminescence Read #1 (FLuc): Clear filter; Exposure = 10 sec, Gain = High, Speed = Slow, Binning = 2X 9. Luminescence Read #2 (NLuc): Clear filter; Exposure = 1 sec, Gain = High, Speed = Slow, Binning = 2X REFERENCES: 1. Inglese J, Shamu CE and Guy RK, Reporting data from high throughput screening of small molecule libraries, Nature Chemical Biology, 2007, 3(8): 438-441. doi.org/10.1038/nchembio0807-438 2. Yasgar A, Shinn P, Jadhav A, Auld DS, Michael S, Zheng W, Austin CP, Inglese J and Simeonov A, Compound Management for Quantitative High-Throughput Screening. J. Assoc. Lab. Auto., 2008, 13: 79-89. doi: 10.1016/j.jala.2007.12.004
Potency is read from the fitted curve at half-maximal effect.

Compound	Potency
Cc1ccc(C)c(N2CCN(C(=O)CCc3c(C)nc4c(c3C)c(=O)n(C)c(=O)n4C)CC2)c1	inactive
Cc1ccc(-n2c(=O)c3cccnc3n2CC(=O)NCc2ccc(F)cc2)cc1C	inactive
Cc1cc2oc(C(=O)N(Cc3ccc(Cl)cc3)Cc3ccco3)c(C)c2cc1Cl	inactive
CCCCOc1ccc(Cn2c(=O)oc3ccc(C)cc32)cc1OC	inactive
CCCN1C(=O)C(O)(CC(=O)c2ccc(CC)cc2)c2cc(Br)ccc21 (stereo not given)	12.6 µM (active)
CCOCCCNC(=O)c1ccc2nc(CCc3ccccc3)oc2c1	inactive
Cc1ccc(CNC(=O)CSc2c3c(nc4cc(Cl)ccc24)CCCC3)cc1	inactive
CC1=Nc2cc(C(=O)NCc3ccc(C)cc3)ccc2Sc2ccc(Cl)cc21	inactive
Cc1c(-c2nc(-c3ccc4c(c3)OCO4)no2)nnn1-c1ccc(Br)cc1F	inactive
CCOc1ccc(CNCc2c(C(=O)O)c(C)n(Cc3cccc(OC)c3)c2C)cc1OC	inactive
COc1ccc(C2Sc3ccccc3NC3=C2C(=O)c2ccccc23)c(OC)c1OC (stereo not given)	7.27 µM (active)
O=C(CSc1oc(-c2ccco2)nc1S(=O)(=O)c1ccc(Cl)cc1)c1ccccc1	inactive
COc1cccc(CNS(=O)(=O)c2cc3c(cc2C)n(C)c(=O)c(=O)n3C)c1	inactive
CCS(=O)(=O)c1ncc(N(Cc2ccc(F)cc2)Cc2ccco2)c(C(=O)Nc2cc(C)ccc2C)n1	inactive
Cc1ccc(C)c2sc(NC(=O)c3ccc(S(=O)(=O)N4CCCC4)cc3)nc12	inactive
CCCCS(=O)(=O)c1oc(-c2cccs2)nc1S(=O)(=O)c1ccccc1	1.82 µM (active)
Cc1ccc(-c2cc(C(F)(F)F)c(C#N)c(SCC(=O)Nc3ccccc3)n2)cc1	inactive
O=C(Nc1ccc(F)cc1F)c1ccc2c(=O)n3c(nc2c1)CCCCC3	inactive
CCOC(=O)c1oc2ccc(S(=O)(=O)n3nc(-c4ccccc4OC)cc3N)cc2c1C	14.4 µM (active)
Cc1ccc(OCCSc2nc3ccc(NC(=O)COc4ccc(C)cc4)cc3s2)cc1	8.91 µM (active)

Compound	Potency
CCS(=O)(=O)c1nc(S(=O)(=O)c2ccc(C)cc2)c(NCc2ccc(Cl)cc2)s1	inactive
Cc1ccc(-c2onc(C)c2C)cc1S(=O)(=O)Nc1ccccn1	inactive
O=C(NCC(c1ccco1)S(=O)(=O)c1cccs1)c1ccc(F)cc1 (stereo not given)	inactive
O=C(NCCCc1ccccc1)c1ccc2c(c1)sc1nc(-c3ccc(F)cc3)cn12	inactive
COc1ccc(OC)c(CCNC(=O)CCCn2c(=O)c3cccn3c3cccnc32)c1	inactive
Cc1cc(N2CCN(c3cccc(C(F)(F)F)c3)CC2)n2nc(-c3ccccc3)nc2n1	inactive
COc1ccccc1NC(=O)CN1C(=O)c2ccccc2Sc2ccc(C(=O)N3CCCC3)cc21	inactive
Cc1ccc(NC(=O)c2nc(S(=O)(=O)Cc3cccc(C)c3)ncc2Cl)cc1	4.22 µM (active)
CCOC(=O)c1c(C)[nH]c(C)c1S(=O)(=O)N(C)CC(=O)N1CCN(c2ccccc2)CC1	inactive
COc1ccccc1-c1cc(C(F)(F)F)nc(S(=O)(=O)CCCC(=O)Nc2ccc(F)cc2F)n1	11.3 µM (active)
COc1cc(NC(=O)C2CCN(c3cnccn3)CC2)cc(OC)c1	inactive
COc1ccc(/C=C/c2noc(-c3ccccc3O)n2)cc1OC	inactive
Cc1ccc(C)c(N2CCN(C(=O)Cc3c(C(=O)O)c(C)cn3C)CC2)c1	inactive
CCOC(=O)C1=C(c2ccccc2)Nc2ncnn2C1c1ccc(Cl)cc1 (stereo not given)	inactive
COc1ccc(S(=O)(=O)Nc2cc3c(C(=O)OC(C)C)c(C)oc3c3ccccc23)cc1	11.3 µM (active)
Cc1ccc(Cn2c(C)c3cnn(CC(=O)NCc4ccccc4)c(=O)c3c2C)cc1	8.43 µM (active)
CCSc1ncc(Cl)c(C(=O)Nc2cc(C)ccc2C)n1	inactive
O=C(CSc1nnc(-c2ccccc2F)o1)Nc1cccc(C(F)(F)F)c1	inactive
COc1cccc(CNC(=O)C(NS(=O)(=O)c2ccc3nc(C)sc3c2)C(C)C)c1 (stereo not given)	inactive
CCOC(=O)C1CCCN(C(=O)c2ccc3c(c2)sc2nc(-c4ccc(CC)cc4)cn23)C1 (stereo not given)	inactive

Compound	Potency
COc1ccc(CNC(=O)CSc2nc3ccccc3nc2Cc2ccccc2)cc1	inactive
CCc1ccc(Nc2nn3c(=O)c4cc5c(cc4nc3s2)OCO5)cc1	inactive
Cc1cccc(C(=O)Nc2ccc(-c3nc4ncccc4o3)cc2C)c1	inactive
O=S(=O)(c1ccc2nc(NCc3ccccc3Cl)ccc2c1)N1CCCCC1	inactive
CCOC(=O)c1c(NC(=O)c2cc(-c3ccc(Cl)cc3)on2)sc2c1CCCC2	inactive
COc1ccccc1CNC(=O)C(=O)NCC(c1ccco1)S(=O)(=O)c1ccc(F)cc1 (stereo not given)	inactive
Cc1cc(C)cc(NC(=O)CCS(=O)(=O)c2cc3c4c(c2)CCN4C(=O)CC3)c1	inactive
Fc1cccc(-n2ncc3c2ncn2nc(-c4ccccc4Cl)nc32)c1	inactive
Fc1ccc(-c2nc(Nc3cccc(Cl)c3)nc3c2COc2ccccc2-3)cc1	inactive
CCc1ccc2oc(-c3ccc(C)c(NC(=O)/C=C/c4ccco4)c3)nc2c1	inactive
COc1ccc(C(=O)N2CCC(c3nc4ccccc4o3)CC2)cc1	inactive
CCc1ccc(NS(=O)(=O)c2ccc3[nH]cc(C(=O)NCCc4cccc(C)c4)c(=O)c3c2)cc1	inactive
COc1cccc(NC(=O)C(=O)NCC(c2ccc3c(c2)OCO3)N2CCN(C)CC2)c1 (stereo not given)	inactive
Brc1ccc(-c2noc(-c3ccccc3)n2)o1	inactive
COc1cc(NC(=O)NCC2CCN(Cc3ccc(C)cc3)CC2)cc(OC)c1OC	inactive
CCOC(=O)c1[nH]c(C)c(CCC(=O)N2CCN(c3ccccc3)CC2)c1C	inactive
CCOc1ccc(N2CC(c3nc4ccccc4n3CCOc3ccc(OC)cc3)CC2=O)cc1 (stereo not given)	inactive
CCOC(=O)c1c(C)[nH]c(CCC(=O)NCCCN2CCN(c3cc(C)ccc3C)CC2)c1C	12.1 µM (active)
O=C(CCCn1c(=O)c2cccn2c2cccnc21)NCc1ccc(F)cc1	17.9 µM (active)
CCc1ccc(NC(=O)c2nn(-c3ccc(C)cc3)c(=O)n(C)c2=O)cc1	inactive
